# D1 allo mod: allosteric modulators of human D1 dopamine receptor. HEK293 D1, CRE-luciferase, dopamine EC30 potentiation; actives deviate in either direction. B-score at 10 µM. 5.9% of 58,000 active;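 active means luminescence count or its row- and column-corrected plate score outside the 99.7% band of the plate's sample wells, on either side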
# PLAP act: activators of human placental alkaline phosphatase | P05187 | purified PLAP enzyme, luminescent substrate read-out; active compounds read high | activation fold at 20 µM | 1.2% of 96,000 active; in the data active means activation fold above about 2
# PostGolgi ctrl: inhibits growth of the yeast control strain. efflux-deficient yeast background strain, growth absorbance A615, 16 h. inhibition, % at 10 µM. 5% of 98,000 active
# PostGolgi yeast: growth inhibition of a yeast mutant, post-Golgi transport screen; post-Golgi transport phenotypic cell assay; inhibition, % at 10 µM; 0.9% of 98,000 active;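 further: yeast cells grown in 1536-well plates; yeast grown about 18 h at 30C before absorbance read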
# Cav3 T inh: inhibitors of human Cav3.2 T-type calcium channel; O95180; Cav3.2-expressing cells, Fluo-4 calcium fluorescence FDSS; active compounds read low; B-score at 10 µM; 4% of 100,000 active; AID 449739;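 active means single-dose well whose peak fluorescence ratio is a statistical outlier from its plate by either plate-standardised score or position-corrected B-score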
# DAT uptake mod: modulates human dopamine transporter uptake under cocaine; LLC-PK1 hDAT cells, [14C]-dopamine uptake with cocaine IC80; actives deviate in either direction; AID 449768; Q01959; 1.3% of 110,000 active; B-score at 10 µM;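 active means Z score or B-score, a plate-position-corrected score, falls beyond the plate's 99.7% confidence bounds, in either direction; inactive means both scores lie inside the 99.7% bounds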
# A number is an active result; 0 = inactive; - = no result given. The list is not random: actives were taken first. Their share in the collection is about 12%. Unless noted, no stated cut-off is given here; in the data, active means inhibition above about 30%; inactive means the rest.
SMILES,D1 allo mod,PLAP act,PostGolgi ctrl,PostGolgi yeast,Cav3 T inh,DAT uptake mod
CC(=O)N(C)CC#CCN1CCC(O)CC1,-,-,-,-,0,0
COC(=O)C1=C(c2ccc(S(C)(=O)=O)cc2)C[C@@H]2CC[C@H]1N2C(=O)NCCCOC(C)C,-,-,-,-,0,0
O=C(c1ccco1)c1cn(Cc2ccccc2Cl)c2ccccc12,-,0,0,0,-6.05,0
CC(C)Oc1ccc(C2C(C#N)=C(N)Oc3c2c(=O)oc2ccccc32)cc1 (centres undefined),-,0,0,0,0,0
CCCCOC(=O)c1ccc(NC(=O)c2c(O)[nH]c(=O)[nH]c2=O)cc1,-,-,-,-,0,0
CN(CC1COc2ccccc2O1)c1nc(-c2cccnc2)nc2ccccc12 (centres undefined),0,-,70,0,0,0
O=C(COc1ccc(Cl)cc1)N1CCN(C/C=C/c2ccccc2)CC1,-,0,0,0,0,0
Nc1c(C(=O)NCCc2ccccc2)c2nc3ccccc3nc2n1CCN1CCOCC1,0,0,40.0,50.2,0,0
C[C@H]1O[C@@H](O[C@H]2[C@@H](O)C[C@H](O[C@H]3[C@@H](O)C[C@H](O[C@H]4CC[C@@]5(C)[C@H](CC[C@@H]6[C@@H]5CC[C@]5(C)[C@@H](C7=CC(=O)OC7)CC[C@]65O)C4)O[C@@H]3C)O[C@@H]2C)C[C@H](O)[C@@H]1O,-,-,-,-,0,-7.2
O=C1CN=C(c2ccccc2)c2ccccc2N1Cc1ccc(C(F)(F)F)cc1,-,0,41.7,0,0,0
CN(C)c1ccc(N=Cc2c(O)n(CCC3=CCCCC3)c(=O)[nH]c2=O)cc1,0,0,0,0,0,0
CC1=NN(c2ccccc2)C(=O)/C1=C/c1c(O)[nH]c(=S)[nH]c1=O,-,0,0,0,0,0
CCCCn1c(O)c(C(C)=NCCCN(CC)CC)c(=O)[nH]c1=O,0,0,0,0,0,0
CCN(CCNc1ccc([N+](=O)[O-])c2cccnc12)S(=O)(=O)c1ccc(Cl)cc1,-,0,35,0,0,0
c1ccc2c(c1)[nH]c1cnccc12,0,-,-,-,0,0
CC(=O)O[C@@H]1/C=C/[C@](C)(O)C[C@@H](C)C/C=C/[C@H]2[C@@H]3O[C@]3(C)[C@@H](C)[C@H]3[C@H](Cc4ccccc4)NC(=O)[C@@]312,-,-,-,-,0,0
N#Cc1ccccc1Cn1cc(C(=O)c2ccco2)c2ccccc21,0,0,0,0,-6.07,0
CCN1CCC2(CC1)NC(CO)(CO)CO2,-,0,0,0,0,0
CC(C)Oc1cccc(NC(=O)c2cccn(Cc3ccc4c(c3)OC(F)(F)O4)c2=O)c1,-,0,0,0,-,0
CN1CCC(N(C)c2nc(-c3ccc([N+](=O)[O-])cc3)nc3ccccc23)CC1,-,0,0,0,-,-
Cc1c2ccncc2c(C)c2c1[nH]c1ccccc12,0,-,-,-,-4.4,0
CNCC1(c2ccccc2)CCCC1,-,0,0,0,0,-7.4
CCN(CC)C1=NC(=[N+](CC)CC)c2ccccc21,-,0,0,0,0,-2.98
Clc1cccc(C2NCCc3[nH]cnc32)c1 (centres undefined),-,0,40,0,-,0
COc1ccc(-n2c(O)c(C(C)=NCc3ccco3)c(=O)[nH]c2=O)cc1,0,0,38,0,0,0
Cc1ccc(N2C(=O)NC(=O)C3(Cc4ccccc4N4CCN(c5ccccc5)CC43)C2=O)cc1 (centres undefined),0,0,0,0,-6.83,0
CC[C@H]1CN2CC[C@@]3(C(=O)Nc4ccccc43)[C@@H]2C[C@@H]1/C(=C\OC)C(=O)OC,-,-,-,-,0,0
CC(C)(O)[C@@H]1[C@H]2OC(=O)[C@@H]1[C@]1(O)C[C@H]3O[C@]34C(=O)O[C@H]2[C@]14C (tested in a mixture with another compound),-,-,-,-,-,0
CC(C)C(=O)c1cn(Cc2ccc(C#N)cc2)c2ccccc12,-,-,-,-,-5.65,0
Cc1cc2c(C(F)(F)F)cc(=O)oc2c2c1NCCC2,0,0,0,0,-8.32,0

# Compound activity deposited in PubChem by several laboratories.
